Compound activity deposited in PubChem by National Center for Advancing Translational Sciences (NCATS).
Most compounds without a hit are left out; they make up all but 0.97% or so of the library.
CCT modulator = cytosolic chaperonin activity modulation | activity change, % (test concentration not listed), hits read low | AID 651819 | 0.3% of 360,000 active | purified chaperonin ATPase assay, HTRF ADP detection, 30 min; in the data active means activity change below about -30%
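Enzyme 40 or 20 nM (batch-dependent) in Tris pH 7.4/KCl/MgCl2/DTT; cpd 76 uM single point; ATP 10 uM; 30 min 37 °C; Transcreener ADP HTRF detection, 30 min RT; ratio 665/615.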
CtBP-E1A blk = CtBP/E1A binding inhibition | AlphaScreen GST-E1A/His-CtBP binding, 1536-well; stronger effect = lower value | activity change, % (concentration not given with the values) | 0.49% of 340,000 active | AID 651724
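In 5 uL wells, 23 nL compound meets equimolar GST-E1A and His-CtBP (5X stock 125 nM each) for 2 h, 37 °C. Beads (5X, 50 ug/mL) then 1 h, 37 °C, dark.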
Eya2 phos inh = Eya2 (human) phosphatase inhibition; O00167; recombinant Eya2, OMFP fluorescence dephosphorylation (OMFP is methylfluorescein phosphate); Potency, µM (highest dose often 76.9 µM), for inactives: at the highest dose activity, negative = inhibition, actives largely listed as inhibitors; 0.006% of 330,000 active; AID 488837; active means well fitted inhibition curve with a large enough effect; inconclusive means small, poorly fitted or top-dose-only effect, or effect the other way; further: potency means the concentration at half of the fitted maximal effect
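Eya2 protein (added as 0.2 uM solution) was preincubated with compound for 10 min at ambient temperature in 50 mM HEPES pH 7.5, 50 mM NaCl, 5 uM MgCl2, 0.05% BSA, 1 mM DTT. OMFP (added at 50 uM) then reacted 10 min; fluorescence read at 485/525 nm.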
Six1-Eya2 inh = blocks human Six1 binding to Eya2; Q15475+O00167; AlphaScreen GST-Six1/His-Eya2 binding, biochemical; stronger effect = lower value; activity change, % (no concentration beside the values); 0.56% of 360,000 active
Target sequence (O00167 whole entry, looked up): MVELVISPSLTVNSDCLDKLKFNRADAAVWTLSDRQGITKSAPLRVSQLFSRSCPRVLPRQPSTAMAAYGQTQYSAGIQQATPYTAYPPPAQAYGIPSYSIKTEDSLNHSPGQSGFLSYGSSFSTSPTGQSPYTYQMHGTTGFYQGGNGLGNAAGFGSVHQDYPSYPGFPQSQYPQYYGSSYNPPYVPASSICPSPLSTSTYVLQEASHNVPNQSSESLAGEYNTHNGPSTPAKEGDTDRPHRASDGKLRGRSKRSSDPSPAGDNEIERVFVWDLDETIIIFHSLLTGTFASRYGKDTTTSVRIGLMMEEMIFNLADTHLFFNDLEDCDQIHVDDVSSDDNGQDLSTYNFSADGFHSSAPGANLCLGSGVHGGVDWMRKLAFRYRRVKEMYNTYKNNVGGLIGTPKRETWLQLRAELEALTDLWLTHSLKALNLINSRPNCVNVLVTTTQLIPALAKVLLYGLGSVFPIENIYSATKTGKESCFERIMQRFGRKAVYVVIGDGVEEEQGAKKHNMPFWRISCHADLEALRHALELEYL
Target sequence (Q15475 whole entry, looked up): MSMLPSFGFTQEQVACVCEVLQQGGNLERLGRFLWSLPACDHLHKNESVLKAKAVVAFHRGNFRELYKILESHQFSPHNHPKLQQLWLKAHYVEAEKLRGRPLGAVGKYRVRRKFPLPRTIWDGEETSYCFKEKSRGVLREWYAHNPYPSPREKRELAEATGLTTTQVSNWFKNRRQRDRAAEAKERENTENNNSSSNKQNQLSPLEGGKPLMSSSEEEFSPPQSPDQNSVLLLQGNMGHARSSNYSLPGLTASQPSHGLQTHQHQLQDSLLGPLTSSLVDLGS
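Six1/Eya2 binding was read as AlphaScreen signal after compounds were pinned into GST-Six1 plus His-tagged Eya2 (5X stock 250/500 nM) in pH 8.0 Tris/NaCl/TCEP buffer, beads added, then incubated 1 h, 37 C, dark.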
PI4K2A block = PI4K2A (human) kinase inhibition | Q9BTU6 | purified PI4K2A, ADP-Glo luminescence, 1 h; stronger effect = lower value | activity change, negative = inhibition, % at 76.9 µM | 0.13% of 420,000 active | AID 1346378; in the data active means activity change below about -50%; inconclusive means mostly about -30% to -49%;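 further: -100% = wells without enzyme as full effect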
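Compounds are screened against recombinant PI4K2A using PI as substrate and ATP, the latter dispensed at 300 microM. Reactions run one hour at ambient temperature before ADP-Glo detection; full inhibition defined by wells lacking enzyme.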
Active calls of the source: *; ? = inconclusive; . = no result given. Unless noted, no stated cut-off is given here; in the data, active means activity change below about -65%; inconclusive means mostly about -30% to -63%; inactive means weaker than that. Unless noted, on the % scale 0 is the no-effect control and ±100 the full control effect.

SMILES	CCT modulator	CtBP-E1A blk	Eya2 phos inh	Six1-Eya2 inh	PI4K2A block
O=C(O)c1ccc(NCc2cccnc2)c([N+](=O)[O-])c1	-53*	.	-10%	18	1
O=C(c1ccc(F)cc1)c1cc2ccc(O)cc2oc1=O	0	-10	-5%	-10	-88*
CN(C)CCCN(Cc1ccccc1)C(=S)Nc1ccc(OC(F)F)cc1	-54*	2	0%	1	-2
CC(=O)OC[C@H]1O[C@@H](OC(C)=O)[C@H](OC(C)=O)[C@@H]1OC(C)=O	.	.	.	.	-2
COc1ccc(C(=O)OCC(=O)c2c(N)n(C)c(=O)n(C)c2=O)cc1OC	-18	0	3%	2	5
NS(=O)(=O)c1ccc(NC2=CC(=O)C(=O)c3ccccc32)cc1	-7	?	15%	-4	?
Nc1ccc(S(=O)(=O)Nc2nccc(/C=C/c3ccc(Cl)cc3)n2)cc1	1	-76*	2%	?	-6
Cc1ccc(N(CC(=O)Nc2ccc(-c3nc4ccc(C)cc4s3)cc2)S(C)(=O)=O)cc1	-40*	2	12%	-3	-1
COc1nnc(-c2ccc(N3CCCCC3)c(NC(=O)c3ccccc3Cl)c2)c2ccccc12	.	.	.	.	-3
Cc1ccc(NC(=O)Cc2ccc(-n3c(C)nc4cccnc43)cc2)c(Cl)c1	.	.	.	.	-1
Cc1ccc(NC(=O)c2ccc3c(c2)NC(=O)c2ccccc2S3)cc1	.	.	.	.	-4
CCOC(=O)c1sc2nccc(N(C)C)c2c1N=CN(C)C	-1	-6	-5%	7	-10
COCCN=c1scc(-c2ccco2)n1/N=C/c1ccc(O)c(O)c1O	-1	-79*	-1%	-84*	-11
COc1ccc(/C=N/Nc2cc(N3CCOCC3)ncn2)c(OC)c1	1	?	5%	-1	-3
COc1ccc(-n2nc(CCC(=O)N(C)O)cc2-c2ccc(Cl)cc2)cc1	.	.	.	.	1
COCC(=O)N1c2nc(C(C)C)nn2C2(CCCCC2)[C@@H]2CCCC[C@@H]21	.	.	.	.	-3
Cc1ccc(/C=C2\SC(=S)N(/N=C/c3cc([N+](=O)[O-])ccc3O)C2=O)o1	-1	-93*	6%	-89*	-18
C#CCOCCOCCOCCNc1nc(N2CCN(C(=O)[C@H](CCC(=O)O)n3cc(CN)nn3)CC2)nc(N2CCN(C(=O)[C@H](CCC(=O)O)n3cc([C@@H](N)[C@H](C)CC)nn3)CC2)n1	-33*	-3	4%	4	2
S=C(Nc1ccccc1)c1ccccn1	5	-75*	9%	-84*	10
COc1cccc(/C=N/NC(=O)c2c(C)nc3ccc(Cl)cn23)c1O	0	-94*	3%	-78*	8
CCN(CC)c1ccc(C(=C2C=CC(=[N+](CC)CC)C=C2)c2cc(S(=O)(=O)O)ccc2S(=O)(=O)[O-])cc1	.	.	.	.	-51*
COc1cc(/C=C/[N+](=O)[O-])ccc1OCc1cccc(C(=O)O)c1	-2	2	7%	-76*	-51*
O=C(CSc1cccc2cccnc12)N/N=C/c1ccncc1	0	.	-9%	-20	1
COc1nccnc1NS(=O)(=O)c1ccc(NC(=S)NC(=O)c2ccc(F)cc2)cc1	2	3	-4%	8	-4
O=C(CSc1ccc2nnc(-c3ccccn3)n2n1)Nc1nccs1	-2	-88*	-3%	-81*	3
SMILES	CCT modulator	CtBP-E1A blk	Eya2 phos inh	Six1-Eya2 inh	PI4K2A block
CCOc1ccc(NC(=O)CN(C)C(=O)CCCNC(=O)c2ccc(Cl)cc2)cc1OCC	-3	2	.	-8	4
COc1ccc(-c2csc(NC(=O)CS(=O)(=O)c3ccccc3)n2)cc1OC	-31*	1	.	-14	-2
c1ccc(N2CCN(c3nc4cc5c(cc4s3)OCCO5)CC2)cc1	-4	-3	-18%	-3	-1
O=C(COc1ccccc1)N/N=C/c1sc(=O)n(Cc2cccc(C(=O)O)c2)c1Cl	1	-7	-1%	-7	1
COc1ccc(-c2csc(N(CCCN(C)C)C(=O)c3ccccc3Cl)n2)cc1	3	?	.	?	-4
Cc1ccc(C)c(Cn2c(=O)n(CCCC(=O)NCc3ccc4c(c3)OCO4)c(=O)c3sccc32)c1	.	.	.	.	3
Nc1nc2ccccc2n1Cc1ccc(F)cc1	.	.	.	.	1
COC(=O)c1ccc(C2/C(=C(/O)c3ccc4c(c3)CC(C)O4)C(=O)C(=O)N2Cc2cccnc2)cc1 (configuration not stated)	0	6	6%	5	-1
O=C(NCCCN1CCN(c2cccc(Cl)c2)CC1)c1cnn(-c2ccc(F)cc2)c1-n1cccc1	.	.	.	.	-7
Clc1ccc(-c2csc(-c3nc(-c4ccc(Br)s4)cs3)n2)cc1	.	.	.	.	-1
Cc1ccccc1CNC(=O)C(C)N(c1ccccc1)S(C)(=O)=O (configuration not stated)	.	.	.	.	-2
CC(C)CC(N)c1csc(Nc2ccc(C(=O)NCCCO)cn2)n1 (configuration not stated)	1	-78*	.	-70*	2
Cc1ccc(Nc2nc3nonc3nc2Nc2cccc(C(F)(F)F)c2)cc1Cl	.	.	.	.	2
O=C(O)CN(CCO)CCN(CC(=O)O)CC(=O)O	.	.	-1%	.	.
CN1C(=O)c2cccc(N(C)C)c2C1=O	-1	-13	8%	2	-2
COc1ccc(/C=N/Nc2nncn2N)cc1Br	-1	?	-9%	-75*	-54*
NS(=O)(=O)c1ccc(CNC(=O)c2cc(-c3ccccn3)nc3ccc(Cl)cc23)cc1	-55*	0	4%	-4	-27
Cn1cc(-c2cc3n(n2)CCC(=O)N3CC(=O)NCc2ccc(Cl)cc2)c2ccccc21	.	.	.	.	8
COc1ccc2[nH]c(C(=O)Nc3ccc(F)cc3Br)cc2c1	-50*	8	-21%	1	-18
C=CCOC(=O)C1=C(C)OC(N)=C(C#N)C1c1ccc(OC)c(CSc2ccccn2)c1 (configuration not stated)	-85*	.	-7%	2	2
COc1ccc(N2CCC(CNC(=O)Nc3ccccc3)C2)cc1 (configuration not stated)	-2	?	-17%	?	-1
COc1ccc(C(=O)Oc2cc(N)n(S(=O)(=O)c3ccc(C)cc3)n2)cc1	-2	-12	-14%	-15	20
CCOc1ccc(C(c2c(C)[nH]n(-c3ccccc3)c2=O)c2c(C)[nH]n(-c3ccccc3)c2=O)cc1OC	.	.	.	.	-58*
Fc1cccc(/C=N/Nc2nncc3ccccc23)c1	0	.	-9%	-18	-21
COc1ccccc1N1CCN(CC(O)COc2cc(OC)c(OC)c(OC)c2)CC1 (configuration not stated)	.	.	.	.	3
Nc1ccc(N=Nc2ccccc2)c2cccnc12	1	-73*	-13%	-65*	1
Cc1cccc(Oc2ccc(NC(=O)CCC(=O)OCC(=O)c3ccc(Br)cc3)cc2)c1C	.	.	.	.	3
COC(=O)c1ccc(NC(=O)CCc2c(C)nc3c(c2C)c(=O)n(C)c(=O)n3C)cc1	.	.	.	.	-4
O=C(COC(=O)c1ccc([N+](=O)[O-])cc1)Nc1ccc(Cl)cn1	-5	6	20%	-6	-3
CCNc1c([N+](=O)[O-])c(=O)n(CC)c2ccccc12	-1	-19	-7%	?	3
